# TEAD-YAP inh = TEAD-YAP interaction inhibition. HEK-TIYL cells, TEAD-Gal4/YAP UAS-luciferase luminescence. inhibition, % at 9.12 µM. 640,000 compounds, 1.4% hits; in the data active = inhibition above about 32%;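 note: 0% = median of test compound wells and 100% = reference inhibitor wells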
# MITF inh = inhibitors of human MITF; O75030; AlphaScreen MITF homodimerization, bead proximity signal; inhibition, % at 2.6 µM; 650,000 compounds, 0.91% hits; AID 1259374; in the data active = inhibition above about 50%;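 note: 0% = vehicle wells with protein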
# FBW7 activator = activators of human E3 ligase FBW7; Q969H0; normalized activity (activation), % at 26.1 µM; 650,000 compounds, 0.13% hits; AID 1259310; AlphaScreen FBW7–phospho-cyclin E peptide binding, activator screen; in the data active = normalized activity above about 1.9%;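 note: purified mutant Fbw7 with reduced substrate affinity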
# GPR151 ag = human GPR151 activation; Q8TDV0; PathHunter beta-arrestin GPR151 cells, luminescence; activation, % at 11.2 µM; 650,000 compounds, 1% hits; AID 1508602; in the data active = activation above about 4.9%;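 note: 0% = median of compound wells and 100% = cells with positive control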
# MITF confirm = human MITF inhibition, confirmation; shares compounds with MITF inh; AlphaScreen MITF homodimerization, biotin/His-MITF beads; inhibition, % at 2.6 µM; 4,700 compounds, 16% hits; AID 1259372;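 active = inhibition above a cutoff derived from the DMSO control wells, cut at about 28% in these data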;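 note: 0% = MITF dimer wells with DMSO only; inhibitors lower the bead chemiluminescence by keeping MITF from dimerizing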
# AlphaScreen DR = counter-screen: compounds optically interfering with AlphaScreen; shares compounds with MITF inh; AlphaScreen optical interference counterscreen, cell-free; IC50, µM; 480 compounds, 6% hits; AID 1259373; call rule not given here
# AlphaScreen intf2 = AlphaScreen optical interference, counter-screen; shares compounds with MITF inh; LysRS AlphaScreen counterscreen, signal interference, triplicate; inhibition, % at 2.6 µM; 4,700 compounds, 7.6% hits;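 active = inhibition above a cutoff derived from the DMSO control wells, cut at about 30% in these data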
# * marks the source's active call; other numbers are inactive results; / = no result shown. Rows were chosen to be rich in hits. Some 3.4% of all compounds tested hit in one or more screens of this group.
SMILES,TEAD-YAP inh,MITF inh,FBW7 activator,GPR151 ag,MITF confirm,AlphaScreen intf2,others
Cc1ccc(NC(=O)CC2NCCNC2=O)cc1C (stereo unspecified),-14,72*,1,0,7,21,
COc1ccc(OC)c(CN2CCN(Cc3cc(OC)ccc3OC)CC2)c1,-2,57*,0,3,-4,-3,
COc1ccc(C(=O)NC(c2ccco2)c2cc(Cl)c3cccnc3c2O)cc1 (stereo unspecified),1,11,0,-1,/,/,
O=C(CN1CCN(c2ccccc2F)CC1)N1CCCc2ccccc21,7,53*,0,2,9,22,
Cc1cccc(NC(=O)CN2C(=O)C(CC(=O)Nc3ccc(F)cc3)Nc3ccccc32)c1 (stereo unspecified),0,12,0,0,/,/,
CCOc1ccccc1OCCOCCN1CC(C)OC(C)C1 (stereo unspecified),10,53*,0,-2,1,14,
CCCc1nc2ccccc2c(NC(=O)CN2CCCC2)c1CC,-14,81*,0,1,19,-10,
C/C=C/c1ccc(OCCCN2CCN(CC)CC2)c(OC)c1,-9,63*,0,0,7,19,
Cc1nc(NCc2c(C)nn(C)c2Cl)sc1-c1ccn(C2CCOC2)n1 (stereo unspecified),3,54*,0,2,4,-3,
Cc1cc(NCCc2ccccc2)nc(-c2ccccc2O)n1,-21,82*,0,0,-22,0,
COc1cccc(CN2CCN(Cc3ccccc3C(F)(F)F)CC2)c1OC,-9,67*,0,0,0,9,
Cc1cc(C)nc(N2CCC(N(CC3CC3)C(=O)Cc3ccc(F)cc3)CC2)n1,11,5,0,0,/,/,
NC(=O)c1c(NC(=O)C2CC2c2ccccc2)sc2c1CCCC2 (stereo unspecified),-19,3,0,1,/,/,
Cc1ccccc1C(=O)Nc1cccc(NC(=O)c2cc([N+](=O)[O-])ccc2Cl)c1,20,-2,0,-2,/,/,
CC(C)N(CCNc1nc(NCCCN2CCCC2=O)nc2c1ncn2-c1ccsc1)C(C)C,7,5,0,1,/,/,
COc1ccc(C(=O)N2CCN(Cc3ccccc3F)CC2)cc1,-1,62*,0,-1,-10,-4,
CC(C(=O)N1c2ccccc2CC1C)N1CCN(S(=O)(=O)c2ccccc2F)CC1 (stereo unspecified),17,75*,0,0,5,13,
c1ccc(-c2ccc(OCCCCn3cncn3)cc2)cc1,-51,55*,0,1,37*,7,AlphaScreen DR=>6.5
CCOC(=O)c1c(N)n(CCCN2CCOCC2)c2nc3ccccc3nc12,0,55*,0,0,4,8,
CCC(C)NC(=O)CCNC(=O)c1cn(-c2cccc(OC)c2)c(=O)c2ccccc12 (stereo unspecified),6,-2,0,2,/,/,
NC1=NN(c2ccccc2)C(=O)C1,6,0,0,0,/,/,
COCC(C)n1c(=O)/c(=C\c2ccc(Cl)cc2)s/c1=C(/C#N)C(=O)N1CCCC1 (stereo unspecified),0,25,1,0,/,/,
COc1cccc(CN2CCN(C3CCCCCC3)CC2)c1OC,7,71*,0,-1,-5,11,
CC(C)c1ccc(/C=C2\N=C(c3cc(F)c(F)cc3Cl)OC2=O)cc1,-1,-5,0,1,/,/,
c1ccc(COc2ccccc2OCCNCCN2CCOCC2)cc1,6,66*,0,-1,-6,11,
Cc1ccnc2nc(C(=O)Nc3nc(-c4cccs4)cs3)nn12,-17,14,0,-1,/,/,
O=c1c2sc(=S)n(CCc3ccccc3)c2nc(SCc2ccc(Cl)cc2)n1-c1ccc(Br)cc1,5,5,0,-1,/,/,
O=C1OC(c2ccc(Br)cc2)=N/C1=C/c1ccc([N+](=O)[O-])cc1,-13,19,0,0,/,/,

# Assay outcomes as filed in PubChem.
